This note sets out measurements from PubChem BioAssay.

Assay [1] is described as follows: yeast TOR pathway RPL19A-GFP modulators, primary screen, cell-based, S. cerevisiae, multiplex flow cytometry (AID 1862; in the data active means percent of DMSO control GFP below about 86%;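 further: lower values mimic rapamycin by blocking the RPL19A rise seen in DMSO cells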). To be noted: S. cerevisiae RPL19A-GFP strain, flow cytometry fluorescence, 3 h; at 10 µM; stronger effect = lower value.
The nature of assay [2]: modulators of MEP2-GFP levels in yeast, primary screen, S. cerevisiae, multiplex flow cytometry (AID 1867;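 active means GFP response, as percent of the DMSO control, above the screen-wide mean plus 3 SD, about 139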;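 further: median GFP channel fluorescence of barcode-gated MEP2-GFP cells measured by flow cytometry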). As to conditions: S. cerevisiae MEP2-GFP strain, 3 h, at 10 µM, stronger effect = higher value, 100% means same as DMSO wells. (A flow cytometer gives signals particle by particle.)
A short description of assay [3]: modulators of CIT2-GFP expression in yeast, primary screen, S. cerevisiae, GFP fusion, multiplex flow cytometry (AID 1870;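 active means percent response above a set limit, the screen-wide mean plus 3 SD, cut at about 130% in these data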;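 further: barcoded CIT2-GFP strain pooled with four other GFP strains with rapamycin as positive control; median GFP fluorescence per well over plate mean of DMSO wells so 100% = DMSO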). As to conditions: 3 h, at 10 µM, stronger effect = higher value.
Assay [4] is described as follows: modulators of LAP4-GFP expression in yeast, primary screen, S. cerevisiae, multiplex flow cytometry (AID 1873;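 active means GFP signal, as percent of the solvent control, above the screen mean plus 3 SD, about 149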). As to conditions: 3 h, at 10 µM, stronger effect = higher value.
A short description of assay [5]: modulators of AGP1-GFP expression in yeast TOR pathway, primary screen, cell-based, multiplex flow cytometry, S. cerevisiae (AID 1887;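 active means GFP signal above the screen-wide mean plus 3 SD, that is over about 124.5% of the solvent control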;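 further: AGP1-GFP fusion strain of S. cerevisiae within a five-strain barcoded multiplex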). To be noted: 3 h, at 10 µM, stronger effect = higher value.
Assay [6] in a line: inhibitors of CD8+ T cell-vesicle binding, pilot screen, LFA-1/ICAM-1 modulator project, MLPCN validation set, flow cytometry (AID 2523;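 active means response below a set limit, under 55% cells CD8-positive and vesicle-bound, and CD8 cells' 90th-percentile brightness under 279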;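 on vesicle binding response: mean PE anti-B7-1 fluorescence of CD8+ cells relative to row control; 100% = QL9-loaded vesicles with DMSO vehicle in the same plate row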). As to conditions: 2C mouse CD8+ T cells, at 7 µM, stronger effect = lower value; double positive events: measured here: CD8+/vesicle+ event percentage.
The target in assay [7] is Integrin beta-1 (Homo sapiens) + Integrin alpha-4 (Homo sapiens) (UniProt P13612+P05556). The assay can be described thus: inhibition of HUTS-21 binding to VLA-4, pilot screen, VLA-4 allosteric modulator project, U937 cells, HUTS-21 mAb, flow cytometry, validation set (AID 2674;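 active means inhibition above 50%, about 3 SD of the validation set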;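 further: antibody binding induced by the VLA-4 ligand LDV present at three times its Kd; 0% = LDV ligand with antibody and no compound and 100% = antibody without LDV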). To be noted: HUTS-21 LIBS mAb binding, at 6.7 µM, stronger effect = higher value, binding induced by LDV ligand.
Sequence of Integrin beta-1 (Homo sapiens) + Integrin alpha-4 (Homo sapiens) (P05556 whole entry, looked up): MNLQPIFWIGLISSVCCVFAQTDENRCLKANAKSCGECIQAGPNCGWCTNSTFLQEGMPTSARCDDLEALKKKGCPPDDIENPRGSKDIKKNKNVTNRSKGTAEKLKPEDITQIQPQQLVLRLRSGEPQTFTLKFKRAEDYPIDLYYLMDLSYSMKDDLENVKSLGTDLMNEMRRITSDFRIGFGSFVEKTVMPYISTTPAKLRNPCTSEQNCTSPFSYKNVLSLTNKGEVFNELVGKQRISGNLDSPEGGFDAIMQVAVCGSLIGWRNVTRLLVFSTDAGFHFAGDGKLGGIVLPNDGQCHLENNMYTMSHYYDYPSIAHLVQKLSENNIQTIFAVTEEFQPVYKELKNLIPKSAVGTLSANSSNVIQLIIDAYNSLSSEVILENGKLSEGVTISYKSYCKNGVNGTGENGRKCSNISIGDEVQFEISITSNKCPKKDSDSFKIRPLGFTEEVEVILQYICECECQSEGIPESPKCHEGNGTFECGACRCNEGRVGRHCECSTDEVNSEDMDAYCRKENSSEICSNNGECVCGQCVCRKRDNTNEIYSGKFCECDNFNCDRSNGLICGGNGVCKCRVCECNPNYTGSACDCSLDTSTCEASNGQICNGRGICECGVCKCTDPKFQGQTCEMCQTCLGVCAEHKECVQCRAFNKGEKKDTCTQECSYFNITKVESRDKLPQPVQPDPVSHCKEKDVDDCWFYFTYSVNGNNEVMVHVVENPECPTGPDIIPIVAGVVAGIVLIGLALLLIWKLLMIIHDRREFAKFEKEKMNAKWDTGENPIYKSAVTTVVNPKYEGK
Sequence of Integrin beta-1 (Homo sapiens) + Integrin alpha-4 (Homo sapiens) (P13612 whole entry, looked up): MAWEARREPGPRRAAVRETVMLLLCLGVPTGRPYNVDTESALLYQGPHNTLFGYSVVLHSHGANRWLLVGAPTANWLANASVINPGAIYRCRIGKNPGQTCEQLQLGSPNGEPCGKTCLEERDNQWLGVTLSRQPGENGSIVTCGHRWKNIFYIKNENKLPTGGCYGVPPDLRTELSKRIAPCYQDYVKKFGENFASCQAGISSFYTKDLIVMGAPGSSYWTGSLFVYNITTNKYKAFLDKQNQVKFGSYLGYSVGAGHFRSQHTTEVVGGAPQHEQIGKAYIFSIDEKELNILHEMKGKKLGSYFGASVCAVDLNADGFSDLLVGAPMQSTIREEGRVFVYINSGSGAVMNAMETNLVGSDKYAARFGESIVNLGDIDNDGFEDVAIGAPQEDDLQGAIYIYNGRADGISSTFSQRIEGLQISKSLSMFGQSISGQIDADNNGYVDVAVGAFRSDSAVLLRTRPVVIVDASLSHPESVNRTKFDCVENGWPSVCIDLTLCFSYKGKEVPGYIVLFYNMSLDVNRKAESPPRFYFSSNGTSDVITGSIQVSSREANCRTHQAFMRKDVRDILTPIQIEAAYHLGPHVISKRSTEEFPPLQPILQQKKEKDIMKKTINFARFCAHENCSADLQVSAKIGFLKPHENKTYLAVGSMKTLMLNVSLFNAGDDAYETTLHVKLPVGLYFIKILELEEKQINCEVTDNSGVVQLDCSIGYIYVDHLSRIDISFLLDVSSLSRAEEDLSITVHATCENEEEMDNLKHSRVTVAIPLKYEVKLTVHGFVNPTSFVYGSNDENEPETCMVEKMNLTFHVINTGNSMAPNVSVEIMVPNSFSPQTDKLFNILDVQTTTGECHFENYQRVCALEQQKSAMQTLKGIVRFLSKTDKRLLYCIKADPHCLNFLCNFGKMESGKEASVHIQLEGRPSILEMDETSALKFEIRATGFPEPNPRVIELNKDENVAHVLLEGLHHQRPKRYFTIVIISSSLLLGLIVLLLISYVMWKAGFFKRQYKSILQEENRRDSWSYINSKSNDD

A short description of assay [8]: superoxide lowering in aged yeast cells, pilot screen, validation compound set (AID 2706;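 active means superoxide response below 65% of plate, a cut near 3 SD across the whole screen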;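 further: yeast exposed to compound for one week at 30 degrees C before staining; 100% = mean of all compound wells on the same plate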). To be noted: S. cerevisiae aging, superoxide DHE fluorescence; at 10 µM; stronger effect = lower value.
For assay [9], the target named is Beta-adrenergic receptor kinase 1 (Homo sapiens) (UniProt P25098). Briefly: GRK2 binders displacing RNA aptamer, biochemical, validation, human GRK2, bead flow cytometry (AID 488806;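 active means aptamer binding inhibition above 30%, about 3 SD of noise from non-fluorescent compounds; inactive means inhibition at or below 30%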). As to conditions: bead-bound GRK2, FAM-aptamer displacement, at 10 µM, stronger effect = higher value.
Sequence of Beta-adrenergic receptor kinase 1 (Homo sapiens) (P25098 whole entry, looked up): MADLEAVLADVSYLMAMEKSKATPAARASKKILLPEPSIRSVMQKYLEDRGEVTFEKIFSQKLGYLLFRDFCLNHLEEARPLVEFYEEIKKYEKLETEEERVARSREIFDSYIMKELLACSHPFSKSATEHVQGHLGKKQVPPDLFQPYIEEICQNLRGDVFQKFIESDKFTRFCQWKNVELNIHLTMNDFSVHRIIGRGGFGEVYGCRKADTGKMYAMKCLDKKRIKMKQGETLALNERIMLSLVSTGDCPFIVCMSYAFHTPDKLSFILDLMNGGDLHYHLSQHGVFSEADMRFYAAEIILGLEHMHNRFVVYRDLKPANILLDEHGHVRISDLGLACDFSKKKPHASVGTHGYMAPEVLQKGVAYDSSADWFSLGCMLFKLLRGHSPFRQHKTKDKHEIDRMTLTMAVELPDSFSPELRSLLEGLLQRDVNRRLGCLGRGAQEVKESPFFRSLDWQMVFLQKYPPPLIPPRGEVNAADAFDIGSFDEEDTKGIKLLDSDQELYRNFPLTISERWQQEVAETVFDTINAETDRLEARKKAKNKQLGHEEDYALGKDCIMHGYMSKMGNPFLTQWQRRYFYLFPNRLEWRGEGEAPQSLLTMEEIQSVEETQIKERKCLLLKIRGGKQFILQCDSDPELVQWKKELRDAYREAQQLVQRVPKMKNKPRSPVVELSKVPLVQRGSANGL
The target in assay [10] is Beta-2 adrenergic receptor (Homo sapiens) (UniProt P07550). Briefly: beta2AR agonists driving receptor internalization, pilot screen, cell-based, FAP fluorogen, flow cytometry, validation set (AID 504459;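 active means percent response above 42, roughly 3 SD of non-fluorescent test compounds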;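 further: agonist-driven loss of surface beta2AR via internalization measured by FAP dye flow cytometry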). To be noted: Am2.2-beta2AR cells, FAP surface receptor flow cytometry; at 10 µM; stronger effect = higher value.
Sequence of Beta-2 adrenergic receptor (Homo sapiens) (P07550 whole entry, looked up): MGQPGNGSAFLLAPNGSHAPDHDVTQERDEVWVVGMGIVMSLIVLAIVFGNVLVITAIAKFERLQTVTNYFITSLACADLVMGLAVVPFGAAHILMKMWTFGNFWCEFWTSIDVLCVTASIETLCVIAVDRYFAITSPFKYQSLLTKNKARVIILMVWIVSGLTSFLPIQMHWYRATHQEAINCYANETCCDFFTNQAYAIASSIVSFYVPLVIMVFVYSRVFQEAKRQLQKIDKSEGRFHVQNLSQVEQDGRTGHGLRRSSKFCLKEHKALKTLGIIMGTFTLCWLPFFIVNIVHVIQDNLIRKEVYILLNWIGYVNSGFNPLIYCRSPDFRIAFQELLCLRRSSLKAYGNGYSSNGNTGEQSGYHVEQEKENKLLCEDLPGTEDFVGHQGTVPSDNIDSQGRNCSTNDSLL
Assay [11] concerns the target AP-2 complex subunit beta (Homo sapiens) (UniProt P63010). The assay can be described thus: inhibitors of arrestin peptide binding to AP2, pilot screen, biochemical, validation set, GST-AP2 beads, flow cytometry (AID 504541;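 active means inhibition above 54%, about 3 SD of non-fluorescent compounds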;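 further: AP2 carries R879A mutation and is captured from E. coli lysate; bead-bound FITC arrestin peptide fluorescence measuring arrestin peptide binding to AP2; 0% = DMSO wells and 100% = excess unlabeled arrestin peptide control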). As to conditions: FITC arrestin peptide, at 10 µM, stronger effect = higher value, AP2 beta2 appendage fragment, R879A mutant.
The nature of assay [12]: yeast V-ATPase proton transport modulators, S. cerevisiae, pHLuorin, HTS validation (AID 504600; in the data active means response above about 15%;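 further: plate controls were DMSO for no effect and reference compound for full effect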). As to conditions: S. cerevisiae pHLuorin cytosolic pH, at 10 µM, stronger effect = higher value.
The subject of assay [13] is anti-desmoglein-3 scFv antibody binding to human DSG3. The assay can be described thus: inhibitors of anti-DSG3 scFv binding to DSG3, pilot screen, biochemical, validation compound set, bead-based, flow cytometry (AID 588368;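 active means binding below the plate cutoff, the plate median minus 3 SD, with a reading above zero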;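 further: signal is the median channel fluorescence of bead-bound GFP antibody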). As to conditions: Protein G beads, DSG3-Fc, scFv-GFP binding, at 10 µM, stronger effect = lower value.
The nature of assay [14]: inhibitors of fungal efflux pumps CDR1, CDR2, MDR1, pilot screen, validation compound set, multiplex, phenotypic (AID 588506).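 Further: Nile Red retained in cells so higher fluorescence means more efflux inhibition; 0 = negative control wells and 1 = enniatin B 25 µM full block.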 As to conditions: S. cerevisiae pump-expressing triplex, Nile Red efflux flow cytometry; at 10 µM; stronger effect = higher value; the pumps come from Candida albicans.
Assay [15] addresses ATP-binding cassette sub-family B member 6 (Homo sapiens) (UniProt Q9NP58). The assay can be described thus: ABCB6 transporter inhibitors, pilot screen, K562-ABCB6 cells, flow cytometry, validation set (AID 588550;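 active means inhibition above the screen-wide mean plus 3 SD, about 51%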;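 further: 0% = DMSO wells and 100% = benzethonium chloride 70 µM positive control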). To be noted: K562-ABCB6 porphyrin accumulation, 1 h, at 10 µM, stronger effect = higher value.
The nature of assay [16]: promoters of myeloid differentiation in arrested cells, primary screen, cell-based, GFP/MAC1 double positive, flow cytometry, validation set (AID 588685;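 active means differentiation response of at least 50%, scaled between solvent and reference control, from cells with both markers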;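 further: compound exposure lasts four days before antibody staining and flow analysis; 0% = DMSO wells and 100% = 5 µM fulvestrant positive control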). To be noted: ER-HoxA9 marrow cells, stronger effect = higher value, normalized: vehicle 0, fulvestrant 100.

As a reminder, the inhibition is the change of the read-out against control, counted positive when it falls.

Inconclusive results are not listed. Active and inactive are the calls of the source.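 How the source made its calls, unless noted: active means efflux inhibition above 0.42, the validation set average plus 4 SD; inconclusive means no clear call, values can overlap the other calls; inactive means the rest.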

Sequence of ATP-binding cassette sub-family B member 6 (Homo sapiens) (Q9NP58 whole entry, looked up): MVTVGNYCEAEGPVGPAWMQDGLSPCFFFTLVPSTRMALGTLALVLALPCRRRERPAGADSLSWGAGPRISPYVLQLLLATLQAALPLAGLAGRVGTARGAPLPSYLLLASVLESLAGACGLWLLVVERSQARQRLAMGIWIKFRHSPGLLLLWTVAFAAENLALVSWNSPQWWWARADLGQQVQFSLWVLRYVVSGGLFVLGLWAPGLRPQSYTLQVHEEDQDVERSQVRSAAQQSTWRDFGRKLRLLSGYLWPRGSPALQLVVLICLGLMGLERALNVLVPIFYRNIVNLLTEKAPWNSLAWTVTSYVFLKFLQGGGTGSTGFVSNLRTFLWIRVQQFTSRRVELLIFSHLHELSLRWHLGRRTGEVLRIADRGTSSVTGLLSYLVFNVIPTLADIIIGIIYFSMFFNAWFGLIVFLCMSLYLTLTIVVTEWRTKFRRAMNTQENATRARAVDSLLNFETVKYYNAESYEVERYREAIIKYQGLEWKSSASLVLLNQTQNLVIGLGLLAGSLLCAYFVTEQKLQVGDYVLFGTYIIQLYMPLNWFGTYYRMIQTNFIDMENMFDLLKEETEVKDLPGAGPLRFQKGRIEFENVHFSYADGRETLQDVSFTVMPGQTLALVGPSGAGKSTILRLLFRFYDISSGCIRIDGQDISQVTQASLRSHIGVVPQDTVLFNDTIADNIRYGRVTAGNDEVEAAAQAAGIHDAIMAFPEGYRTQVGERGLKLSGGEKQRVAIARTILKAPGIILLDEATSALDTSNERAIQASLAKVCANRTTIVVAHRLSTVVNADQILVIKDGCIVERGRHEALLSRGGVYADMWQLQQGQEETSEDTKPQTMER
Sequence of AP-2 complex subunit beta (Homo sapiens) (P63010 whole entry, looked up, the tested form may be a part, one chain of several): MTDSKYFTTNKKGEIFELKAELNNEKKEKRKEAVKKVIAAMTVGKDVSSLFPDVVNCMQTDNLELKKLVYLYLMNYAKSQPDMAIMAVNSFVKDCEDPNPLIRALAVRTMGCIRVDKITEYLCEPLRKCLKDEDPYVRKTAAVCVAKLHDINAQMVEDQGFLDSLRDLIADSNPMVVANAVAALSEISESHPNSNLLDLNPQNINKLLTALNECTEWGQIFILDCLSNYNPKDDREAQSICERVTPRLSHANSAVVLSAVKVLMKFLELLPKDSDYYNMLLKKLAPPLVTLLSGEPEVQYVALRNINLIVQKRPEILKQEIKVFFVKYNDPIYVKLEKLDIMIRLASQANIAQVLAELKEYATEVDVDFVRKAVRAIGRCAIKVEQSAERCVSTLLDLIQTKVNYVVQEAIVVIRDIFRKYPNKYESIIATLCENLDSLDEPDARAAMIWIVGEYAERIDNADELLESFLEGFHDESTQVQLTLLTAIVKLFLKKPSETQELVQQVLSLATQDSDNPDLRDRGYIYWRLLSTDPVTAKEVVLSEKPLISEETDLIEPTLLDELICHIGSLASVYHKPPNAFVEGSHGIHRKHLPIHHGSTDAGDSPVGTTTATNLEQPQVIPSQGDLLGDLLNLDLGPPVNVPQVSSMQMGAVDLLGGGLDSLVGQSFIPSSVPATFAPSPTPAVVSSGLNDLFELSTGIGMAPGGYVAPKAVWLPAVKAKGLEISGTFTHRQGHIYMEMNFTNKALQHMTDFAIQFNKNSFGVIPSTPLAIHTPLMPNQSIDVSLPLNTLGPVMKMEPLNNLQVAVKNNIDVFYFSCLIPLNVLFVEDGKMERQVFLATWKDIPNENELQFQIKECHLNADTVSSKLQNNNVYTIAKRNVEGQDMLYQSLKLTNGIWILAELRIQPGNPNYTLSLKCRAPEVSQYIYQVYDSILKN

Turning to `CC(=O)[C@H]1CC[C@H]2[C@@H]3C[C@H](C)C4=CC(=O)CC[C@]4(C)[C@H]3[C@@H](O)C[C@]12C`, the percent of DMSO control GFP in [1] was 95.9% (inactive). Further, the GFP response vs DMSO in [2] was 116% (inactive); in [4], 86.9% (inactive). In addition, the percent response of DMSO control in assay [3] is 102% (inactive). In [5], the GFP response, % of DMSO was 92.6% (inactive). The double positive events in [6] came out at 63.6%. In addition, in [6], the vesicle binding response is 151% (inactive). Further, the figures for the inhibition in assay [7], in assay [11] and in assay [15] were 2.58% (inactive), -0.56% (inactive) and 9% (inactive), respectively. Further, in [8], the superoxide response (% of plate) is 95.6% (inactive). Further, the aptamer binding inhibition in assay [9] is 8% (inactive). The results for the response in assay [10] and in assay [12] were -10% (inactive) and 2.7% (inactive), respectively. In addition, in assay [13], the binding (% of control) is 108% (inactive). Also, in assay [14], the efflux inhibition (fraction of control) is 0.09 (inactive). Further, the differentiation response in [16] was -2.46% (inactive).
In the case of `Cc1ccccc1C(=O)NCC(=O)O`, the percent of DMSO control GFP in assay [1] is 103% (inactive). The GFP response vs DMSO in [2] was 107% (inactive); in assay [4], 93.7% (inactive). In assay [3], the percent response of DMSO control is 103% (inactive). Besides, in assay [5], the GFP response, % of DMSO was 105% (inactive). The double positive events in assay [6] worked out at 61.4%. Also, the vesicle binding response in assay [6] was 130% (inactive). Also, the inhibition was 0.25% (inactive) in [7], -5.73% (inactive) in assay [11] and -7% (inactive) in [15]. Moreover, the superoxide response (% of plate) in assay [8] is 102% (inactive). The aptamer binding inhibition in assay [9] was 5% (inactive). The response in [10] was 2.69% (inactive); in assay [12] it was 109% (active). Besides, the binding (% of control) in assay [13] was 103% (inactive). In addition, the efflux inhibition (fraction of control) in assay [14] was 0.31 (inactive). Further, in assay [16], the differentiation response was -13.3% (inactive).
With `CC(=O)O[C@H]1C[C@@]2(C)[C@@H](C[C@@H](O)[C@H]3[C@@]4(C)CC[C@@H](O)[C@@H](C)C4CC[C@@]32C)/C1=C(\CCC=C(C)C)C(=O)O` (stereo not given in full), the percent of DMSO control GFP in assay [1] is 102% (inactive). Besides, the GFP response vs DMSO in assay [2] was 107% (inactive); in [4] it was 106% (inactive). In addition, the percent response of DMSO control in assay [3] is 104% (inactive). The GFP response, % of DMSO in assay [5] is 115% (inactive). Moreover, the double positive events in assay [6] amounted to 63.4%. In addition, the vesicle binding response in [6] is 177% (inactive). For the same compound, the inhibition in assay [7] was 11.7% (inactive); in assay [11], -14.5% (inactive); in assay [15], 3% (inactive). Moreover, in [8], the superoxide response (% of plate) is 116% (inactive). For the same compound, in assay [9], the aptamer binding inhibition was -1% (inactive). Also, the response is -16.8% (inactive) in [10] and -3.26% (inactive) in [12]. In [13], the binding (% of control) is 100% (inactive). Also, the efflux inhibition (fraction of control) in assay [14] is 0.17 (inactive). Besides, in assay [16], the differentiation response is -9.91% (inactive).
In the case of `COc1cc2c(cc1OC)C(c1ccc(-c3cc(Cl)ccc3Cl)o1)=NCC2`, the percent of DMSO control GFP in assay [1] was 102% (inactive). For the same compound, the GFP response vs DMSO is 109% (inactive) in [2] and 75.2% (inactive) in assay [4]. The percent response of DMSO control in [3] is 101% (inactive). In addition, the GFP response, % of DMSO in [5] was 79.3% (inactive). Also, the double positive events in assay [6] was 59.5%. The vesicle binding response in [6] is 228% (inactive). The inhibition in assay [7] was -53.7% (inactive); in assay [11] it was 17.6% (inactive); in assay [15] it was 3% (inactive). In addition, the superoxide response (% of plate) in [8] was 97.5% (inactive). In addition, in assay [9], the aptamer binding inhibition is 5% (inactive). Moreover, the response in [10] is 60.6% (active); in assay [12] it was 2.96% (inactive). The binding (% of control) in assay [13] was 101% (inactive). In assay [14], the efflux inhibition (fraction of control) was 0.3 (inactive). Besides, the differentiation response in [16] is -26.4% (inactive).
Regarding `O=C(Nc1ncc2c(n1)CC(c1ccco1)CC2=O)c1ccco1` (stereo not given), in assay [1], the percent of DMSO control GFP was 93.9% (inactive). In addition, the GFP response vs DMSO in assay [2] is 113% (inactive); in assay [4], 132% (inactive). For the same compound, in [3], the percent response of DMSO control was 95.8% (inactive). Moreover, the GFP response, % of DMSO in assay [5] was 95.7% (inactive). For the same compound, the double positive events in assay [6] is 55%. For the same compound, the vesicle binding response in [6] was 187% (inactive). Besides, the inhibition in [7] is -11.3% (inactive); in assay [11] it was 1.11% (inactive); in assay [15] it was 1% (inactive). Also, the superoxide response (% of plate) in [8] is 102% (inactive). For the same compound, the aptamer binding inhibition in assay [9] is 6% (inactive). Besides, the response was -16% (inactive) in assay [10] and -0.72% (inactive) in assay [12]. Besides, the binding (% of control) in assay [13] was 99.1% (inactive). Further, in assay [14], the efflux inhibition (fraction of control) was 0.01 (inactive). Besides, the differentiation response in assay [16] was -18.4% (inactive).
